From PubChem
F-actin modifier = cytoskeleton assembly modification | HUVEC TNFa F-actin phalloidin imaging, high content | inhibition, % at 2 µM | 91,000 tested, 0.18% active | AID 836;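 active = inhibition above the batch mean plus 3 SD and confirmed as a hit by visual image inspection, cut at about 30% in these data, passing the limit was not always enough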
CYP2C9 inh = inhibitors of human CYP2C9. 96,000 tested, 20% active. CYP2C9 Supersomes, luciferin-H conversion, luminescence. inhibition, % at 5 µM. P11712. AID 777;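 active = blocking of liver enzyme CYP2C9 beyond about 50% at 5 µM, limit read from the data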
Target sequence (P11712 whole entry, looked up): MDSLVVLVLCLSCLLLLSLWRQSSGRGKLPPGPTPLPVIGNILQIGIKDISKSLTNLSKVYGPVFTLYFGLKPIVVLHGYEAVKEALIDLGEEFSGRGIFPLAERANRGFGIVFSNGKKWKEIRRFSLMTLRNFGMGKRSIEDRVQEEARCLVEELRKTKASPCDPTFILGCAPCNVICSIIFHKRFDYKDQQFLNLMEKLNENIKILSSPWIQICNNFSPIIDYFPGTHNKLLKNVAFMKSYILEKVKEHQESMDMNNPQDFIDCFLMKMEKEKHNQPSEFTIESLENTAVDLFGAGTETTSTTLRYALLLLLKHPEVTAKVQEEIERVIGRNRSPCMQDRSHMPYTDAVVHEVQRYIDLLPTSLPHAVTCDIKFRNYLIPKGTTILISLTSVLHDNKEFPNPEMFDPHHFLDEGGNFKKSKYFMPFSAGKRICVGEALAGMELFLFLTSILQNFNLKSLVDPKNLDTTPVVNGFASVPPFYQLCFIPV
CYP2C19 inh = human CYP2C19 inhibition. P33261. CYP2C19 Supersomes, luciferin-H EGE luminescence, 30 min. inhibition, % at 5 µM. 96,000 tested, 21% active. AID 778;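 active = CYP2C19 inhibition above a set limit at 5 µM in the primary screen, cut at about 50% in these data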;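 note: plate controls were negative control wells for no effect and 2.5 mM tranylcypromine positive control for full effect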
CYP2C9 activ = increases human cytochrome P450 2C9 activity; recombinant CYP2C9, luciferin-H conversion, luminescence; hits give high values; factor 1 = untreated enzyme, 0 = blocked; activation factor at 5 µM; 96,000 tested, 1.4% active;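 active = activation factor of 2 or more for CYP2C9 at a 5 µM dose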;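 note: 0 = sulfaphenazole-blocked wells and 1 = vehicle-only wells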
E-sel TNF inh = TNF alpha driven E-selectin expression inhibition. HUVEC TNFa-induced E-selectin immunofluorescence, high content. inhibition, % at 2 µM. 120,000 tested, 0.71% active. AID 1246;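 active = inhibition above the batch mean plus 3 SD, and confirmed as a hit on visual image review, cut at about 43% in these data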;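 note: 0% = TNF-stimulated DMSO wells and 100% = unstimulated control wells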
CYP2C19 activ = activators of human cytochrome P450 2C19; P33261; recombinant CYP2C19, luciferin-H EGE luminescence; hits give high values; 0 = fully inhibited enzyme, 1 = untreated enzyme; activation factor at 5 µM; 96,000 tested, under 10 active; AID 1025;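 active = activation factor of at least 2 at 5 µM in the primary screen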;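 note: 0 = wells with 2.5 mM tranylcypromine and 1 = vehicle-only wells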
* = called active by the depositor; · = no result shown. Most compounds without a hit are left out; they make up all but 22% or so of the library.

SMILES	F-actin modifier	CYP2C9 inh	CYP2C19 inh	CYP2C9 activ	E-sel TNF inh	CYP2C19 activ
CCn1c(Cc2cccs2)nnc1SCC(=O)Nc1ccc(OC)c(OC)c1	-4	-25	-23	1.2	·	1.2
COc1ccccc1N1CCN(CCCCCCOc2ccc(F)cc2)CC1	·	·	·	·	-8	·
COc1ccc(OC)c(S(=O)(=O)n2cccn2)c1	-2	-23	5	1.2	-13	0.9
O=C1C=CN(C(=O)Oc2ccccc2)CC1	·	·	·	·	3	·
Cn1c(=O)c2c(nc(Br)n2CCc2ccccc2)n(C)c1=O	-30	11	42	0.9	-19	0.6
O=C(CCSc1nc(-c2ccco2)cc(C(F)(F)F)n1)N1CCN(c2ccccn2)CC1	-4	86*	86*	0.1	17	0.1
CCN(CC)S(=O)(=O)c1cc(C(=O)Nc2ccc(Cl)cn2)ccc1C	·	80*	81*	0.2	-25	0.2
O=C(Nc1ccc2c(c1)OCO2)c1cccc(Cl)c1	6	22	70*	0.8	-26	0.3
Cc1nc2ccc(S(=O)(=O)Nc3ccccc3C)cc2s1	·	70*	97*	0.3	-1	0
CS/C(=N\S(=O)(=O)c1ccc(Cl)cc1)c1ccccc1	-4	89*	96*	0.1	-57	0
COc1ccc(-n2nc(C(=O)NCC(=O)NCc3ccc(F)cc3)c3ccccc3c2=O)c(OC)c1	15	51*	20	0.5	·	0.8
CC(=O)Nc1ccc(NC(=S)Nc2ccccc2)cc1	57	3	36	1	-75	0.6
CCOC(=O)c1c(NC(=O)C2=C(C)NC(=S)NC2c2ccc(CC)cc2)sc(C)c1C (stereo not drawn)	·	·	·	·	-6	·
Cc1ccc(-n2ncc(C(=O)Nc3ccc(Cl)cc3)c2C2CCNCC2)cc1C	·	·	·	·	10	·
CO/N=C(/CS(=O)c1ccc(Br)cc1)c1ccc(OC)cc1 (stereo not drawn)	-2	88*	100*	0.1	-2	0
O=C(NCc1ccc2c(c1)OCO2)C1CCN(S(=O)(=O)N2CCCCC2)CC1	·	·	·	·	-6	·
O=C(Nc1ccc(S(=O)(=O)N2CCCCCC2)cc1)c1ccc(Br)o1	-7	45	25	0.6	3	0.8
COCCOC(=O)c1c(C)oc2ccc(OS(C)(=O)=O)cc12	·	·	·	·	-37	·
COc1ccccc1CNC(=O)C(CC(C)C)NS(=O)(=O)c1ccc2c(c1)oc(=O)n2C (stereo not drawn)	-6	0	-2	1	-6	1
CCOC(=O)c1[nH]c(C)c(C(=O)Nc2cccc(Cl)c2C)c1C	-26	43	17	0.6	7	0.8
CCCC(=O)Nc1ccc(-c2nc3cc(C)c(C)cc3o2)cc1	-11	-8	9	1.1	·	0.9
O=C(CSc1nc(-c2ccccc2)nn1C(=O)c1ccccc1)Nc1cccc([N+](=O)[O-])c1	-6	68*	42	0.3	-17	0.6
O=[N+]([O-])c1cc(S(=O)(=O)c2ccc(N3CCCCC3)c([N+](=O)[O-])c2)ccc1N1CCCCC1	·	·	·	·	-50	·
O=C(CN1CCC(Cc2ccccc2)CC1)NC(=O)NCc1ccco1	-8	0	58*	1	15	0.4
COc1cccc(OCc2nc3ccccc3[nH]2)c1	-4	65*	100*	0.4	6	0
SMILES	F-actin modifier	CYP2C9 inh	CYP2C19 inh	CYP2C9 activ	E-sel TNF inh	CYP2C19 activ
CCCOC(=O)Nc1ccc(N2CCCCC2)cc1	-16	-20	-8	1.2	1	1.1
Cc1nn(Cc2ccccc2)c2sc(C(=O)NCc3cccnc3)cc12	24	82*	62*	0.2	6	0.4
CCn1c(Cc2ccccc2)nnc1SCC(=O)Nc1ccc2c(c1)OCCO2	-13	58*	68*	0.4	-20	0.3
CCC(Sc1nc2c(c(=O)n1CC)SC(C)C2)C(=O)OC (stereo not drawn)	-16	56*	26	0.4	65*	0.7
O=C(NCC1COc2ccccc2O1)c1ccc(NC(=O)c2ccco2)cc1 (stereo not drawn)	19	20	10	0.8	12	0.9
CC(=O)ON1C(C)(C)Cc2noc(N)c2C1(C)C	11	1	-5	1	-49	1.1
CNC(=O)CSc1nnnn1-c1ccc2c(c1)OCCO2	8	·	·	·	-3	·
COc1ccc(S(=O)(=O)Nc2cc(OC)c(NC(=O)c3ccco3)cc2OC)cc1	-15	94*	57*	0.1	-5	0.4
CNc1ccc(C(O)(C(F)(F)F)C(F)(F)F)cc1C(O)(C(F)(F)F)C(F)(F)F	-21	53*	75*	0.5	-3	0.3
Cc1ccccc1N(CC(=O)NCCSC1CCCCC1)S(=O)(=O)c1ccccc1	-5	58*	17	0.4	8	0.8
CCCCn1c(SCC(=O)NCc2ccco2)nc2c(sc3ccccc32)c1=O	0	74*	37	0.3	1	0.6
Cc1cc(O)c2c(-c3ccccc3)cc(=O)oc2c1	-13	76*	52*	0.2	14	0.5
O=C(Nc1nnc(SCC(=O)N2CCCCC2)s1)C1CCCCC1	-3	·	·	·	-11	·
Cc1ccc(C)c2[nH]c(=O)c(CN(Cc3ccco3)S(=O)(=O)c3ccc4c(c3)OCCO4)cc12	1	67*	75*	0.3	-6	0.2
CC(=O)NC(Cc1c[nH]c2ccccc12)C(=O)OCC(=O)Nc1ccc2c(c1)OCO2 (stereo not drawn)	8	74*	39	0.3	·	0.6
CCOC(=O)Cn1c(-c2nonc2NC(=O)c2ccccc2F)nc2ccccc21	-1	92*	50	0.1	-5	0.5
Cc1ccc(S(=O)(=O)N2C=CC(C(F)(F)F)=NCC2)cc1	1	6	32	0.9	9	0.7
COC(=O)c1ccc(CSc2nc3ccccc3[nH]2)o1	8	36	81*	0.6	·	0.2
COc1ccc(/C=C/C(=O)NNc2c(F)c(F)cc(F)c2F)cc1OC	·	31	16	0.7	-54	0.8
COc1ccc(C2CC(c3cccs3)=NN2c2ccc(C=O)cc2)cc1 (stereo not drawn)	·	·	·	·	-16	·
CCOCCCNS(=O)(=O)c1ccccc1	27	1	60*	1	-10	0.4
CC1CCN(C(=O)CSc2nc3c(cnn3-c3ccc(Cl)cc3)c(=O)[nH]2)CC1	·	55*	5	0.5	-8	0.9
COc1ccc(N=C2SC(C(=O)O)CC(=O)N2C)cc1 (stereo not drawn)	-19	29	23	0.7	-1	0.8
C=CCc1cc(C(=O)N2CCCCC2)ccc1O	0	34	89*	0.7	9	0.1
